# Pf growth 48h – Primary qHTS for delayed death inhibitors of the malarial parasite plastid, 48 hour incubation; actives 5.9% (n = 310,000); P. falciparum luciferase growth in erythrocytes, 48 h; AID 504832, 2011; Potency, µM (highest dose often 28.7 µM), inactives show top-dose activity change, negative = inhibition, actives largely listed as inhibitors; further: on the % scale 0 is the no-effect control and ±100 the full control effect
#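 Compounds are pin-transferred into medium, infected erythrocytes (2% hematocrit, 0.1% parasitemia final) are added, and plates sit one parasite generation at 37 C in 5% CO2. Detection reagent is then added and luminescence measured.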
# AMA1-RON2 inh – qHTS for Inhibitors of AMA1-RON; Towards Development of Antimalarial Drug Lead: Primary Screen; Plasmodium falciparum AMA1 (3D7) - RON2 peptide interaction; AlphaScreen AMA1-biotinylated RON2 peptide binding; actives 0.2% (n = 360,000); AID 720542, 2013; Potency, µM (doses to about 58.2 µM), for the others: top-dose activity change, negative = inhibition, usual class: inhibitors;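 further: 0% = vehicle wells and -100% = peptide control; nearly all actives have a fitted effect of over 45% in size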
#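 AMA1 (3D7) with his tag at 25 nM final met compounds first, then biotinylated RON2 peptide at 25 nM; detection used donor plus acceptor beads, 10 µg/mL apiece, read by AlphaScreen after 30 min at room temperature.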
# NS1 inh – qHTS Assay for Inhibitors of Influenza NS1 Protein Function; Potency, µM (titrated, usually from 46.1 µM), without a hit: at the highest dose activity, positive = more growth; actives 0.4% (n = 270,000); calls by dose curve; further: actives are rising curves; nearly all actives have a fitted effect of over 50% in size
#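 OD600 was taken as the measure of yeast growth restored by compound in an NS1-expressing S. cerevisiae strain. Cells had been washed out of glucose medium and diluted 1:100 into galactose -URA medium, pH 6.0.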
# Sm TGR block – qHTS Assay for the Inhibitors of Schistosoma Mansoni Peroxiredoxins | Potency, µM (top dose mostly 114 µM), inactives show at the highest dose activity change, negative = inhibition, usual class: inhibitors | purified TGR, DTNB reduction, TNB absorbance 405 nm | actives 3% (n = 360,000) | Schistosoma mansoni thioredoxin glutathione reductase (TGR), Q962Y6; further: on the % scale 0 is the no-effect control and ±100 the full control effect; nearly all actives have a fitted effect of over 60% in size
#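 Kinetic colorimetric format: TGR-catalysed, NADPH-driven DTNB reduction monitored via TNB absorbance. Enzyme dispensed at 20 nM; compound exposure 15 min at room temperature before reaction start.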
# Pf growth 96h – Primary qHTS for delayed death inhibitors of the malarial parasite plastid, 96 hour incubation; P. falciparum luciferase reporter growth, 96 h; actives 6.9% (n = 320,000); Potency, µM (doses to about 28.7 µM), for inactives: top-dose activity change, negative = inhibition, hits mostly inhibitors; further: on the % scale 0 is the no-effect control and ±100 the full control effect
#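 Luminescence readout: decreased luciferase signal marks inhibited growth of reporter-expressing P. falciparum in infected red cells (2% hematocrit, 0.05% parasitemia final), exposed to compound two generations (96 h, 37 C, 5% CO2).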
# * hit, by the source's call; ? = inconclusive; / = not tested or not shown; [ ] = dose if it differs, or a comment. Hits are enriched below; roughly 11% of the tested compounds scored in any of these assays. Unless noted, the call rests on the fitted dose curve; in most records, active means well fitted curve in the direction sought with a large enough effect; inconclusive means small, poorly fitted or top-dose-only effect, or another doubt; inactive means no such curve, though single readings can be large; an effect the other way counts as inactive or inconclusive. Potency means the concentration at half of the fitted maximal effect.
SMILES,Pf growth 48h,AMA1-RON2 inh,NS1 inh,Sm TGR block,Pf growth 96h
CCCCn1nnnc1C1(C)CCC(=O)N1c1ccc(N2CCOCC2)cc1 (centres undefined),/,-0.8%,/,/,/
Cc1ccc(S(=O)(=O)N2CCN(C(=O)COC(=O)COc3ccc(Br)cc3)CC2)c(C)c1,/,0.0%,/,/,/
C=CCNC(=O)C1CC(=O)N(c2ccc(OCc3ccc(F)cc3)cc2)C1 (centres undefined),156.4%,-4.6%,5.6%,13.3%,11.7µM*
Cc1ccccc1-c1noc(CCC(=O)NCc2ccco2)n1,0.9%,6.9%,9.2%,28.2µM*,2.9%
O=C(O)c1cc([N+](=O)[O-])ccc1Nc1ccccc1,13.2%,11.4%,-15.2%,-11.6%,10.4µM*
Cc1ccc(NC(=O)CN2C(=O)N/C(=C/c3ccco3)C2=O)cc1,60.8%,8.9%,?,50.1µM*,34.8%
COC(=O)c1ccc(OC)c(CSc2nnc(-c3ccc(C(C)(C)C)cc3)o2)c1,/,-2.2%,16.9%,10.0%,0.657µM*
CC(C)(C)C(=O)CSc1nnc(-c2cccs2)n1CC1CCCO1 (centres undefined),/,3.0%,0.5%,-11.0%,-22.0%
COC(=O)CCC(=O)OC1(C)C(=O)C2=CN(CCCCO)C(c3ccc(OC)cc3)=CC2=C(Br)C1=O (centres undefined),?,/,-6.4%,44.7µM*,?
c1ccc2c(C3=NNC(=NC4CCCCC4)SC3)c[nH]c2c1,?,48.7%,?,0.0%,14.7µM*
Cc1cc(=O)oc2cc(OCC(=O)OCC(=O)NCCc3ccccc3)ccc12,?,0.6%,-12.1%,-15.5%,-23.5%
O=C(Cc1ccccc1)Nc1ncccn1,21.4%,54.2%,/,-19.9%,57.3%
Cc1ccc2ccc(C(Nc3ccccn3)c3ccccc3)c(O)c2n1 (centres undefined),/,74.9%,-50.3%,2.82µM*,-21.3%
COc1cc(CCC(=O)N2CCN(S(=O)(=O)c3ccc(C)c(C)c3)CC2)cc(OC)c1OC,?,34.7%,-5.5%,4.4%,4.65µM*
CC1CCN(CC(=O)Nc2ccc(S(=O)(=O)NC3CC3)cc2)CC1,37.0%,?,?,3.5%,54.8%
COc1ccc(NC(=O)c2onc(C)c2Cl)cc1,123.7%,18.6%,-1.0%,-3.9%,251.8%
COc1ccc(NC(=O)CN2CCN(C(=O)N3CCOCC3)CC2)cc1,11.6%,-11.9%,4.5%,-3.1%,2.33µM*
Cc1cc(=O)oc2c3c(cc(OCC(=O)NCc4ccccc4)c12)OC(C)(C)CC3,?,-5.3%,-1.5%,2.5%,11.7µM*
O=C(NCCSc1ccc(Cl)cc1)c1ccco1,/,12.8%,-164.4%,-1.6%,?
CCOC(=O)c1ccc(Oc2cc(C)nc(Cl)n2)cc1,18.8%,-7.0%,-0.5%,-13.3%,31.4%
C=CCn1c(SCC(=O)c2cc(C)n(CC3CCCO3)c2C)nnc1-c1ccccc1 (centres undefined),?,28.9%,0.5%,-3.2%,9.28µM*
COc1ccc(/C=N/NC(=O)C(=O)Nc2ccccn2)cc1OC,8.3%,-6.0%,4.0%,14.0%,?
Cc1ccc(OCC(=O)N2CCN(S(=O)(=O)c3ccccc3[N+](=O)[O-])CC2)cc1,9.28µM*,-1.1%,-2.3%,-4.5%,30.2%[5.75 µM]
COc1ccccc1CN1CCNC(=O)C1CC(=O)O (centres undefined),-15.2%,0.2%,-0.4%,79.4µM*,30.3%
Cc1ccc(-c2noc(CCC(=O)NCC3CCCO3)n2)cc1 (centres undefined),/,8.4%,-11.7%,-4.7%,33.8%
SMILES,Pf growth 48h,AMA1-RON2 inh,NS1 inh,Sm TGR block,Pf growth 96h
CN(C)NC(=O)c1ccsc1NC(=O)c1ccc(S(=O)(=O)N(C)C)cc1,-28.1%,31.9%,2.4%,1.2%,?
CCCn1c(N2CCN(Cc3ccc(Cl)cc3)CC2)nc2ccccc21,?,-21.5%,-35.8%,17.3%,29.1%
COc1ccc(NC(=O)c2ccc3c(c2)nnn3C2CCCC2)cc1Cl,/,/,/,-9.3%,/
CC(C)Cc1nc2c(nnn2Cc2ccccc2F)c(=O)[nH]1,?,15.0%,-4.6%,11.9%,9.28µM*
NS(=O)(=O)c1cccc(NC(=O)Nc2ccccc2)c1,2.08µM*,16.3%,-7.6%,-16.9%,103.2%
Cc1oc(-c2ccccc2Cl)nc1CS(=O)CC(=O)NC1CC1 (centres undefined),13.5%,10.4%,19.8%,?,?
CC(=O)N1CCc2cc(S(=O)(=O)NC(Cc3ccccc3)C(=O)Nc3ccc(C)cc3C)ccc21 (centres undefined),/,/,/,-0.5%,/
CCOC(=O)c1ccc(NC2=CC(c3ccc(O)c(OCC)c3)N(c3ccc(C(=O)OCC)cc3)C2=O)cc1 (centres undefined),/,/,/,0.7%,/
COc1ccc(C(=O)C[n+]2ccc3c(c2)nc(-c2ccc(OC)cc2OC)n3C)cc1,11.7µM*,-0.5%,-9.3%,0.7%,4.15µM*
COCCN(C(=O)CSc1nnc(-c2cccc(Cl)c2)n1N)c1c(N)n(CC(C)C)c(=O)[nH]c1=O,/,47.3%,/,/,/
COc1cc(CCC(=O)N2CCN(c3ccc(N4CCOCC4)nn3)CC2)cc(OC)c1OC,/,/,-14.2%,-5.4%,7.38µM*
COCCSc1nnc(NC(=O)C2CCN(C(=O)c3ccco3)CC2)s1,?,-6.6%,-6.8%,1.3%,-15.1%
CCN1c2ccccc2-c2nc3ccccc3n2C1c1cccnc1 (centres undefined),9.28µM*,-2.2%,-107.9%,-11.2%,-2.1%[5.75 µM]
CCOC(=O)C1(CCOc2ccccc2)CCN(Cc2cccc(OC)c2O)CC1,0.586µM*,-7.6%,22.7%,-4.3%,-21.8%
Cc1ccc(CN(C(=O)c2ccccc2F)c2ccccn2)o1,/,/,/,44.7µM*,/
CC(C)C[C@H]1CNC(=O)C(=O)N1CC1CCN(CCc2ccccc2)CC1,/,10.5%,/,/,/
O=C(CCl)N(Cc1cc(=O)[nH]c2ccccc12)c1ccccc1,10.4µM*,-22.0%,2.5%,3.55µM*,10.4µM*
Cc1cc(C)cc(N(C(=O)c2csnn2)C(C(=O)NC2CCCC2)c2cccnc2)c1 (centres undefined),?,5.7%,1.8%,-10.5%,-3.3%
CCOC(=O)C1=C(C)N=c2s/c(=C\c3ccc(OCC(=O)O)cc3)c(=O)n2C1c1ccc(OC(C)C)cc1 (centres undefined),?,-2.6%,?,0.8%,0.415µM*
CCCCn1c(N)c(N(CC(C)C)C(=O)c2cccc(OCc3ccccc3)c2)c(=O)[nH]c1=O,?,10.7%,/,0.0%,?
O=C(COC(=O)c1ccc(Cl)c(S(=O)(=O)N2CCOCC2)c1)NCc1ccco1,-24.5%,0.3%,/,-6.6%,10.7%
COc1ccc(-n2ncc3c(=O)n(CC(=O)NC(C)C)cnc32)cc1,0.0%,7.2%,0.1%,-22.1%,7.38µM*
COc1ccc(-c2cc(-c3ccco3)[nH]c(=O)c2C#N)cc1,3.8%,-0.9%,?,3.16µM*,-7.0%
O=C(N/N=C/c1ccccn1)c1cc(-c2ccc(Br)s2)[nH]n1,?,76.1%,13.6%,1.1%,22.1%

# Bioassay records deposited in PubChem by National Center for Advancing Translational Sciences (NCATS).
